Sampled rows, rich in hits. Any-hit rate of the full collection: about 4.6%.
TIM10 inh: growth inhibitors of TIM10 yeast strain; AID 463195; 1.4% of 330,000 active; inhibition, % at 10 µM; S. cerevisiae TIM10 strain growth, BacTiter-Glo luminescence, 24 h;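 active = inhibition of 40% or more at the single tested concentration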;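 note: wild-type TIM10 isogenic control strain grown at permissive 25 °C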
tim10-1 inh: growth inhibitors of tim10-1 mutant yeast. S. cerevisiae tim10-1 ts strain growth, BacTiter-Glo, 24 h. inhibition, % at 20 µM. 2.2% of 330,000 active. AID 463190;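 active = inhibition of at least 40%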;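 note: mutant grown at 25 °C; 0% = DMSO wells with yeast and 100% = wells holding no yeast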
PfHsp90 yeast 2: reduces growth (ATP signal) of yeast expressing P. falciparum Hsp90; AID 504621; 0.32% of 310,000 active; inhibition, % at 9.4 µM; S. cerevisiae expressing PfHsp90, BacTiter-Glo ATP, 48 h; yeast lacking PDR1 and PDR3 efflux regulators;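 active = every replicate shows inhibition above about 80%, whatever the replicate mean, limit read from the data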;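 note: 0% = DMSO neutral controls and 100% = 20 µM radicicol positive controls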
V-ATPase pH: yeast V-ATPase proton transport regulation by pHLuorin; S. cerevisiae, pHLuorin cytosolic pH fluorescence; response, % at 10 µM; 0.37% of 350,000 active; AID 504577; in the data active = response mostly above about 7.3%, no sharp cut-off; inactive = mostly below about 5.4%; note: actives read high
SKKanGAS inh: inhibitors of SKKanGAS S. pyogenes growth in kanamycin (SK-promoter or general growth effect); BacTiter-Glo, 6 h; 1.3% of 300,000 active; inhibition, % at 7.5 µM;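 active = mean replicate score, as percent of positive control median, at least 50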;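 note: strain carries kanamycin resistance gene driven by streptokinase promoter and grows in 40 µg/ml kanamycin; loss of luminescence reflects streptokinase promoter inhibition or plain growth inhibition; 0% = median of DMSO wells and 100% = positive control at its reference dose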
tim23-1 inh: tim23-1 yeast growth inhibition; S. cerevisiae tim23-1 growth, BacTiter-Glo luminescence, 24 h; inhibition, % at 20 µM; 1.3% of 330,000 active;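 active = growth inhibition of the mutant yeast at or above 50%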;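 note: temperature-sensitive mutant grown at 25 °C; plate controls were DMSO-treated mutant yeast for no effect and medium wells lacking yeast for full effect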
tim23-1 confirm: confirmation of tim23-1 mutant yeast growth inhibitors; inhibition, % at 20 µM; S. cerevisiae tim23-1 growth, BacTiter-Glo luminescence, 24 h; shares compounds with tim23-1 inh; 83% of 4,400 active;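 active = inhibition above about 39% in either of two replicate wells at 20 µM, limit read from the data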;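 note: temperature-sensitive tim23-1 mutant grown at 25 °C; 0% = DMSO wells with yeast and 100% = medium wells without yeast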
An asterisk follows results filed as active.

For COc1ccc(Cl)cc1C(=O)Nc1cccnc1Cl the results were TIM10 inh -3, tim10-1 inh 6, PfHsp90 yeast 2 20, V-ATPase pH 0, SKKanGAS inh -6 and tim23-1 inh 24.
Cc1ccc(NC(=O)CCC(=O)N/N=C/c2ccccc2O)cc1 was read as TIM10 inh 2, tim10-1 inh -11, PfHsp90 yeast 2 2, V-ATPase pH 2, SKKanGAS inh 7 and tim23-1 inh 3.
For COc1cc(NC(=O)COc2cc3oc(=O)cc(C)c3cc2Cl)cc(OC)c1OC the results were TIM10 inh 0, tim10-1 inh 24, PfHsp90 yeast 2 -1, V-ATPase pH -1, SKKanGAS inh -2 and tim23-1 inh 8.
Screening O=C(/C(=C/O)N=Nc1ccccc1)c1ccco1 returned TIM10 inh 34, tim10-1 inh 27, PfHsp90 yeast 2 -4, V-ATPase pH 3, SKKanGAS inh 0, tim23-1 inh 55* and tim23-1 confirm 59*.
For CN(C)CC(=O)Nc1ccc2c(c1)[C@H]1C[C@H](CC(=O)NCc3ccc4c(c3)OCO4)O[C@H](CO)[C@H]1O2 the results were V-ATPase pH 4.
Screening COC(=O)c1ccc(C(c2c(C)[nH][nH]c2=O)c2c(C)[nH][nH]c2=O)cc1 returned TIM10 inh -6, tim10-1 inh 18, PfHsp90 yeast 2 -39, V-ATPase pH 0, SKKanGAS inh -3 and tim23-1 inh -6.
`Cc1[nH]n(-c2nc(-c3ccccc3)cc(=O)[nH]2)c(=O)c1CCO` gave TIM10 inh 6, tim10-1 inh 2, PfHsp90 yeast 2 0, V-ATPase pH -4, SKKanGAS inh -1, tim23-1 inh 87* and tim23-1 confirm 12.
CC1CCN(c2ccc(NC(=O)c3ccc([N+](=O)[O-])o3)cc2)CC1 was read as TIM10 inh 25, tim10-1 inh 37, V-ATPase pH 6, SKKanGAS inh 43, tim23-1 inh 56* and tim23-1 confirm -13.
For CCOC(=O)CC(=O)CSc1nc2ccc(OC)cc2cc1C the results were TIM10 inh 18, tim10-1 inh 28, PfHsp90 yeast 2 -16, V-ATPase pH 0, SKKanGAS inh -17 and tim23-1 inh 25.
For CCN1CCN(c2cc(-c3ccccc3)nc3cc(-c4cccc(F)c4)nn23)CC1 the results were TIM10 inh 25, tim10-1 inh 26, PfHsp90 yeast 2 13, V-ATPase pH -6, SKKanGAS inh 20, tim23-1 inh 53* and tim23-1 confirm 33.
For O=c1c2sc3nc(N4CCOCC4)c4c(c3c2ncn1C(c1ccccc1)c1ccccc1)CCCC4 the results were PfHsp90 yeast 2 2 and V-ATPase pH -2.
Screening C/C(=N\NC(=O)CSc1ncccn1)c1ccc2c(c1)OCCO2 returned TIM10 inh -15, tim10-1 inh -1, PfHsp90 yeast 2 -5, V-ATPase pH -1, SKKanGAS inh -4, tim23-1 inh 53* and tim23-1 confirm 15.
CCOC(=O)Nc1ccc(C(=O)/C=C/c2ccccc2)cc1 was read as TIM10 inh 27, tim10-1 inh 27, PfHsp90 yeast 2 6, V-ATPase pH -3, SKKanGAS inh -12, tim23-1 inh 58* and tim23-1 confirm 40.
`Cc1ccc(C(=O)/C=C/C(=O)c2ccc(C)cc2)cc1` gave TIM10 inh 36, tim10-1 inh 32, PfHsp90 yeast 2 18, V-ATPase pH 3, SKKanGAS inh 62*, tim23-1 inh 58* and tim23-1 confirm -72.
Screening COc1ccc(NC(=O)/C(C#N)=C/c2cccnc2)c(OC)c1 returned TIM10 inh 27, tim10-1 inh 31, PfHsp90 yeast 2 29, V-ATPase pH 6, SKKanGAS inh 16, tim23-1 inh 50* and tim23-1 confirm 44*.
`S=C(Nc1ccc(Oc2ccccc2)cc1)NC1CCCC1` gave TIM10 inh 16, tim10-1 inh 38, PfHsp90 yeast 2 -28, V-ATPase pH 0, SKKanGAS inh 4 and tim23-1 inh 42.

Screens deposited in PubChem by several laboratories.
